Hit rate of the full screen: of about 320,000 compounds, about 1,300 (0.41%) were called active. Inconclusive results (about 3%) are left out. How the calls were made is not given here. Not all results are given here. Measured potencies and affinities stand elsewhere.

The inhibition is the drop in the measured response relative to a control, in per cent.

The nature of the assay: growth inhibition of non-replicating M. tuberculosis (AID 488890).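 Further: plate controls were DMSO cells for no effect and high antibiotic wells for full effect.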 To be noted: Mycobacterium tuberculosis non-replicating, at 25 µM, stronger effect = higher value.
For `O=C(Cn1nc(Cc2cccnc2)c2ccccc2c1=O)N1CCN(c2ccccn2)CC1`, the inhibition came to 2.03%.
The figure for `Cc1ccccc1CNC(=O)C(=O)NCC1OCCCN1S(=O)(=O)c1ccc(F)cc1C` (stereo unspecified) is 16.5%; for `Cc1cc(C)n2nc(SCC(=O)c3cc(C)n(-c4cc(C)on4)c3C)nc2n1` it is 35.9%.
Regarding `NC(=O)NCC12CC3CC(CC(C3)C1)C2`, the inhibition is -1.98%.
Regarding `CNC(=O)COc1ccc(S(=O)(=O)N2CCCC2)cc1`, the inhibition is -27.9%.
The figure for `O=C(O)COc1ccc(S(=O)(=O)N2CCCC2)cc1` is -9.2%; for `COc1cccc(-c2cn(-c3cccc(C(F)(F)F)c3)c(=S)[nH]2)c1` it is 5.54%; for `Cc1cccc(OC(=O)c2cccnc2)c1` it is 74.1%.
The value for `COC(=O)c1ccc2nccnc2c1` was -20.4%; that for `CN(Cc1ccccc1)C(=O)c1ccc(NC(=O)c2ccccc2)cc1` was -0.423%.
The figure for `Cn1c(-c2ccccc2)cc2ccccc21` is -0.86%.
With `Cc1ccc(CNc2ccc([N+](=O)[O-])cc2C(N)=O)cc1`, the inhibition was -0.61%.
The value for `CCOc1c(C(N)=O)cc([N+](=O)[O-])cc1[N+](=O)[O-]` was 7.1%.
With `COc1ccc(CCNC(=O)c2cc3cc(F)ccc3nc2C)cc1OC`, the inhibition was determined as 2.52%.
The figure for `O=C(O)CCCN=CC1=C(O)CNC1=O` is 2.02%.
On to `CCOc1ccccc1Oc1coc2cc(OCC(=O)O)ccc2c1=O`, for which the inhibition is -6.12%.
Turning to `COc1ccc(-c2oc3ccccc3c(=O)c2OCC(=O)O)cc1`, the inhibition stood at 6.78%.
Take `COc1ccccc1Oc1coc2cc(OCC(N)=O)ccc2c1=O`: the inhibition is 32.8%.
`COc1ccccc1-c1coc2cc(OC(=O)/C=C/c3ccccc3)ccc2c1=O`: the inhibition is 33.4%.
The figure for `COc1ccc(-c2oc3ccccc3c(=O)c2OC(C)=O)cc1` is 64.7%.
The figure for `COc1ccccc1-c1coc2cc(OC(=O)N3CCOCC3)ccc2c1=O` is 17.2%.
The figure for `CCC(=O)NCCNc1ccc([N+](=O)[O-])cn1` is -5.26%; for `Cc1onc(C(N)=O)c1C(=O)Nc1ncc(C(F)(F)F)cc1Cl` it is -30.8%; for `Cc1ccc(C(=O)N2CCN(c3ccccc3F)CC2)cc1NC1=NC2CS(=O)(=O)CC2S1` (stereo unspecified) it is -2.79%.
On to `CC(Cc1cccs1)NC(=O)Nc1cccc(Cl)c1` (stereo unspecified), for which the inhibition came out at 48.3%.
As for `CC(Cc1cccs1)NC(=O)c1cccs1` (stereo unspecified), the inhibition is 75.3%.
As to `CNc1ccc(C2(O)C(=O)c3ccccc3C2=O)cc1`, the inhibition worked out at 50.8%.
The value for `CCN(c1ccc(NC(=O)COC(=O)c2ccc(S(=O)(=O)N3CCCC3)cc2)cc1)C(C)C` was 11.1%; that for `COC(=O)/C(=C1/Oc2ccc(C)cc2S1)C(F)(F)F` was 6.15%; that for `COC(=O)/C(=C1/Oc2ccc(C(C)(C)C)cc2S1)C(F)(F)F` was 32.3%.
The value for `CC(=O)c1cccc(NC(=O)CN(C)S(=O)(=O)c2ccccc2)c1` was 1.23%; that for `CC[C@H](C)[C@H](NC(=O)[C@H](Cc1ccc(O)cc1)NC(=O)[C@@H](N)C(C)C)C(=O)N[C@@H](Cc1cnc[nH]1)C(=O)N1CCC[C@H]1C(=O)N[C@@H](Cc1ccccc1)C(=O)O` was -4.04%; that for `CN(C)S(=O)(=O)c1ccc(N2CCCC2)c(C(=O)NNC(=O)c2ccccc2)c1` was 37.4%.
The figure for `COc1cc(/C=N/Nc2nc(C)cc(C)n2)ccc1OC(=O)c1ccco1` is 23.8%.
On to `O=c1oc(-c2cccs2)nc2ccc(Cl)cc12`, for which the inhibition was determined as 79.1%.
Consider `O=c1cc(-c2cccs2)oc2ccc(Cl)cc12`, for which the inhibition is 19.9%.
The value for `CC(NC(=O)CCNC(=O)c1ccco1)c1ccccc1` (stereo unspecified) was -4.55%.
`CCCCCC1CC(CC(=O)Nc2ccc([N+](=O)[O-])cc2)C(=O)O1` (stereo unspecified): the inhibition worked out at 29.9%.
The figure for `CCCCCCC1CC(CC(=O)Nc2ccc([N+](=O)[O-])cc2)C(=O)O1` (stereo unspecified) is 46%; for `OCCCC1CCCN(Cc2cn[nH]c2-c2ccc(F)cc2F)C1` (stereo unspecified) it is -4.41%; for `COc1ccc(CC(=O)Nc2ccc(N3CCCCC3)cc2)cc1` it is 10.3%.
Take `O=C(O)Cc1ccc(NC(=O)Nc2ccc3c(c2)OCO3)cc1`: the inhibition is -6.44%.
With `OCCN1CCN(Cc2ccc3ccccc3c2)CC1`, the inhibition came out at 0.76%.
On to `OC1CCN(Cc2ccc3ccccc3c2)CC1`, for which the inhibition stood at 12.5%.
The value for `CC1=NN(Cc2cc(C(C)(C)C)c(O)c(C(C)(C)C)c2)C(=O)C1` was -2.66%; that for `CC(C)(C)c1cc(CN2CCCCC2)cc(C(C)(C)C)c1O` was 16.6%; that for `CC(C)(C)c1cc(C(=S)N2CCN(CCO)CC2)cc(C(C)(C)C)c1O` was 19.5%.
The value for `OC1CCN(Cc2cccc(Oc3ccccc3)c2)CC1` was -6.53%.
The figure for `COCCCn1c(C)nnc1SCC(=O)NNC(=O)COc1ccc(Cl)cc1` is 0.75%; for `CSc1ccccc1C(=O)NCCSC(C)(C)C` it is -2.18%; for `COc1ccccc1NC(=O)COc1ccc(/C=N/NC(=O)CSCc2cc(C)cc(C)c2)cc1` it is 8.98%.
In the case of `CN(C)c1ccc(C(=O)Nc2ccc(O)c3c(=O)cc(-c4ccccc4Cl)oc23)cc1`, the inhibition came to 7.25%.
Regarding `O=C(Cn1cncn1)c1ccc(Cl)cc1`, the inhibition was -4.45%.
Turning to `CC1=NN(C(=O)COc2ccccc2)C(O)(c2cccnc2)C1` (stereo unspecified), the inhibition is -18.8%.
The value for `CC1=NN(C(=O)Cc2ccccc2)C(O)(c2ccccc2)C1` (stereo unspecified) was 7.51%; that for `CCC1=NN(C(=O)COc2ccccc2C)C(O)(c2ccncc2)C1` (stereo unspecified) was -19%.
The figure for `CCOC(=O)N1N=C(C)CC1(O)c1ccc(Cl)cc1` (stereo unspecified) is -5.02%; for `COc1ccc(C(=O)Nc2ccc3nc(N4CCN(C)CC4)cc(C)c3c2)c(OC)c1` it is 76%; for `CCc1nonc1NC(=O)c1oc2ccc(F)cc2c1C` it is -7.95%.
In the case of `CN1CCN(S(=O)(=O)c2ccc(NS(=O)(=O)c3ccccc3)cc2)CC1`, the inhibition amounted to 2.91%.
Turning to `CC1CC(C)CN(C(=O)c2ccc(S(=O)(=O)N3CCCC3)cc2)C1` (stereo unspecified), the inhibition amounted to 62.4%.
As for `Cc1cc(C(F)(F)F)nc(SCC(=O)c2cccc([N+](=O)[O-])c2)n1`, the inhibition was found to be 14.9%.
The figure for `O=C(COC(=O)c1ccc(Cl)c(S(=O)(=O)N2CCOCC2)c1)NCc1ccco1` is -2.49%; for `O=C(Cc1ccc(-c2ccccc2)cc1)OCC(=O)N1CCCC1=O` it is 16.6%; for `CN(C)c1ccc(-c2sc(Nc3ccccc3)n[n+]2-c2ccc(F)cc2)cc1` it is 60.9%.
For `CSc1ccc(-c2sc(Nc3ccccc3)n[n+]2-c2ccc(F)cc2)cc1`, the inhibition is 20.5%.
As for `Cc1cc(C(=O)NCCC2=CCCCC2)c(C)o1`, the inhibition turned out to be 15.7%.
As to `O=C(NCc1ccccn1)C1CCC(CNS(=O)(=O)c2cccc3nsnc23)CC1` (stereo unspecified), the inhibition was 0.68%.
The value for `O=C(Nc1ccccc1O)c1ccc(NS(=O)(=O)c2cccc3cccnc23)cc1` was 27.4%.
The value for `Cc1ccc(/C=C(\NC(=O)c2ccccc2)C(=O)NC(Cc2ccccc2)C(=O)O)cc1` (stereo unspecified) was -0.85%; that for `Cc1ccc(O)c(CO)n1` was 1.36%; that for `CC(=O)Nc1ccccc1/C=C/c1ccc2c(C)ccc(O)c2n1` was 77.9%.
In the case of `CN1CCCN(C(=O)c2ccc(Cl)cc2)CC1`, the inhibition was -25.6%.
The figure for `Cc1sc2nc(CSc3ccc([N+](=O)[O-])c(C(F)(F)F)c3)[nH]c(=O)c2c1C` is -14.8%; for `CCCC1(CCC)NC(=O)N(CC(=O)N2CCN(C(=O)c3ccco3)CC2)C1=O` it is 0.73%.
As to `Cn1nc(-c2ccc(OCC(N)=O)cc2)c2ccccc2c1=O`, the inhibition stood at 27.5%.
The value for `CNC(=O)COc1ccc(-c2nn(C)c(=O)c3ccccc23)cc1` was -6.01%.
The figure for `CCN1CCN(c2nc(N)c([N+](=O)[O-])c(Nc3cccc(C)c3)n2)CC1` is 71.8%.
The figure for `CCOC(=O)CNC(=O)N1CCc2ccc(NC(=O)c3ccccc3OC)cc2C1` is 44.4%; for `CCN(C(=O)COC(=O)c1cccc(S(=O)(=O)N2CCOCC2)c1)C1CCS(=O)(=O)C1` (stereo unspecified) it is -11%; for `Cc1cccc2c(=O)cc(C(F)(F)F)[nH]c12` it is 52.3%.
On to `O=c1cc(C(F)(F)F)[nH]c2ccccc12`, for which the inhibition is -4.11%.
The value for `O=C(O)CCCNS(=O)(=O)c1ccc(NCc2ccccc2)c(C(=O)O)c1` was -9.34%.
As for `CC1=NN(C(=O)c2ccccc2Cl)C(O)(c2cccnc2)C1` (stereo unspecified), the inhibition is -11.1%.
The value for `CC1=NN(C(=O)CCc2ccccc2)C(O)(c2ccncc2)C1` (stereo unspecified) was -17.3%; that for `O=C(c1ccccc1)N1N=C(c2ccccc2)CC1(O)C(F)(F)F` (stereo unspecified) was 66.9%; that for `CC1=NN(C(=O)c2ccccc2Br)C(O)(c2cccnc2)C1` (stereo unspecified) was 1.25%.
The value for `CCOC(=O)N1N=C(c2ccccc2)CC1(O)C(F)(F)F` (stereo unspecified) was -6.72%.
The value for `CCC1(O)CC(C(=O)OC)=NN1C(=O)c1ccccc1` (stereo unspecified) was 50.2%; that for `COC(=O)C1=NN(C(=O)c2ccc(C)cc2)C(O)(c2ccc(Cl)cc2)C1` (stereo unspecified) was 68.2%; that for `Nc1ccc(C(=O)N2N=C(c3ccccc3)CC2(O)C(F)(F)F)cc1` (stereo unspecified) was 18.4%.
As to `CC(=O)Nc1sc(C)c(C)c1C(=O)OCC(=O)Nc1ccccc1`, the inhibition turned out to be 6.17%.
The figure for `CSc1ncccc1C(=O)OCc1ccc([N+](=O)[O-])cc1` is 39.8%.
The figure for `COc1ccc(C(=O)N/N=C2\CCc3ccccc32)cc1OC` is -1.04%.
Take `Cc1cccc(NC(=O)C[n+]2ccccc2)c1`: the inhibition is 16.1%.
`Cc1c(NC(=O)COC(=O)c2cc(-c3ccc(-c4ccccc4)cc3)nc3ccccc23)c(=O)n(-c2ccccc2)n1C`: the inhibition is -36%.
For the compound `NC(=O)c1nsc(C(=O)N(c2cccc(F)c2)C(C(=O)NCC2CCCO2)c2c[nH]c3ccccc23)c1N` (stereo unspecified), the inhibition stood at 29.5%.
The value for `CC1=NN(C(=O)Cc2ccccc2)C(O)(c2cccnc2)C1` (stereo unspecified) was -2.18%; that for `CC1=NN(C(=O)c2ccco2)C(O)(c2ccccc2)C1` (stereo unspecified) was 70.5%; that for `O=C(c1ccco1)N1N=C(c2ccc(Cl)cc2)CC1(O)C(F)(F)F` (stereo unspecified) was 58%.
As for `O=C(c1ccccc1)N1N=C(c2ccc(F)cc2)CC1(O)C(F)(F)F` (stereo unspecified), the inhibition was 67.9%.
The value for `C=CCn1c(SCC(=O)Nc2ccccc2OC)nc2c([nH]c3ccccc32)c1=O` was -4.69%.
The figure for `COc1ccccc1-c1nnc(SCc2nc3ccccc3[nH]2)n1C` is 25.9%; for `O=C(Nc1cccc(F)c1)Nc1ccc2c(c1)C(=O)OC2` it is -9.41%.
The figure for `Cc1cccc(C)c1OCC(=O)NCC1COc2ccccc2O1` (stereo unspecified) is -21%; for `CCN1CCN(c2ccc(NC(=O)c3ccco3)cc2Cl)CC1` it is -16.6%.
With `CCOC(=O)Cc1c(C)nc2c(-c3cccc(Br)c3)cnn2c1C`, the inhibition was -10.5%.
Take `CCOC(=O)Cc1cc(=O)n2[nH]cc(-c3ccc(Cl)cc3)c2n1`: the inhibition came to 81.6%.
For the compound `CCOC(=O)Cc1c(C)nc2c(-c3ccccc3)c(C)[nH]n2c1=O`, the inhibition amounted to 23.1%.
For the compound `CCOC(=O)Cc1c(C)nc2c(C#N)c[nH]n2c1=O`, the inhibition is -14.1%.
The figure for `CC1=CC(C)(C)Nc2ccc(OS(=O)(=O)c3ccc(C)cc3)cc21` is -0.67%.

For the origin of these results see PubChem BioAssay AID488890 (Southern Research Specialized Biocontainment Screening …, 2010).
